Pf growth 48h: P. falciparum growth inhibition at 48 hours (one generation); P. falciparum luciferase growth in erythrocytes, 48 h; Potency, µM (titrated, usually from 28.7 µM), without a hit: at the top dose activity change, negative = inhibition, usual class: inhibitors; hit rate 5.9% among 310,000; note: potency is the fitted concentration of half-maximal effect; % is set by controls: 0 for no effect and ±100 for the full control effect
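A one-generation exposure of luciferase-tagged malaria parasites in RPMI 1640/Albumax erythrocyte culture, 37 C and 5% CO2. Inhibition is inferred from decreased luminescence after adding detection reagent.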
Pf growth 96h: P. falciparum growth inhibition at 96 hours. P. falciparum luciferase reporter growth, 96 h. Potency, µM (titrated, usually from 28.7 µM), for inactives: top-dose activity change, negative = inhibition, hits mostly inhibitors. hit rate 6.9% among 320,000. AID 504834; note: potency is the fitted concentration of half-maximal effect; % is set by controls: 0 for no effect and ±100 for the full control effect
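Readout is luminescence from an integrated firefly luciferase in P. falciparum. Red cells, 2% hematocrit and 0.05% parasitemia final, were cultured with compound through two parasite generations (96 hours) at 37 C, 5% CO2.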
Shiga toxin inh: Shiga toxin inhibition; Vero cells, Shiga toxin protein synthesis inhibition reporter; AID 2315; inhibition, % at 38.7 µM; hit rate 9.2% among 290,000; in the data active = inhibition mostly above about 28%, no sharp cut-off; inactive = mostly below about 43%; note: 0% is about no effect
CHX counter: counter-screen hit for Shiga toxin inhibitors, cycloheximide; cell reporter, cycloheximide protein synthesis inhibition counterscreen; max response, %; hit rate 12% among 300,000; in the data active = max response mostly above about 13%, no sharp cut-off; inactive = mostly below about 14%; note: read at 38.3 µM for the half of the compounds with a filed dose; 0% is about no effect
An asterisk follows results filed as active. Only some compounds are listed: those with a hit (about 21% of all), similar ones and a draw of the others. Unless noted, calls come from the whole dose curve; as a rule, active = well fitted inhibition curve with a large enough effect; inconclusive = small, poorly fitted or top-dose-only effect, or another doubt; inactive = no such curve, though single readings can be large or run the other way.

Screening COc1ccccc1-c1csc(Cc2nnc3n2CCCCC3)n1 returned Pf growth 48h 0%, Pf growth 96h 38%, Shiga toxin inh 153* and CHX counter 46*.
CSc1ccc(CN(C)C(=O)C(Cc2ccccc2)NC(=O)c2ccccc2)cc1 (configuration not stated) was read as Pf growth 48h -11%, Pf growth 96h inconclusive, Shiga toxin inh 65* and CHX counter 40*.
For CC(C)Nc1nc(NC(C)C)nc(N(C#N)C(C)C(=O)N(C)C)n1 (configuration not stated) the results were Pf growth 48h -8%, Pf growth 96h 5.2µM*, Shiga toxin inh 34 and CHX counter 7.
COc1cc2c(cc1OC)C1OC(c3ccsc3)(C2)Oc2cc(C)oc(=O)c21 (configuration not stated) was read as Pf growth 48h inconclusive, Pf growth 96h 1.7µM*, Shiga toxin inh inactive and CHX counter -1.
For O=C(Cc1ccccc1)Nc1nc(-c2ccc(F)c(F)c2)cs1 the results were Pf growth 48h inconclusive, Pf growth 96h -17%, Shiga toxin inh 42 and CHX counter 14.
For Cc1ccc2c(c1)sc(=NC(=O)C1CC1)n2C the results were Pf growth 48h 9%, Pf growth 96h 113%, Shiga toxin inh 89* and CHX counter 45*.
For COc1ccc(C)cc1NC(=O)C(c1ccccc1)N1CCNC(=O)C1 (configuration not stated) the results were Pf growth 48h 22%, Pf growth 96h 2%, Shiga toxin inh -5 and CHX counter 1.
Screening CCCc1ccc2oc(C(=O)N3CCCC3)c(C)c2c1 returned Pf growth 48h 73%, Pf growth 96h inconclusive and CHX counter 30*.
For Brc1ccc(-c2ccc(/C=N/Nc3nncc(-c4ccccc4)n3)o2)cc1 the results were Pf growth 96h -2%, Shiga toxin inh -9 and CHX counter -1.
CC1CN(O)C2CCc3c(no[n+]3[O-])C12O (configuration not stated) was read as Pf growth 48h 14%, Pf growth 96h 34%, Shiga toxin inh -3 and CHX counter -1.
`C=CCN1C(=O)C(=O)N(Cc2nc3ccccc3s2)C1=O` gave Pf growth 48h 200%, Pf growth 96h 241%, Shiga toxin inh 77* and CHX counter 34*.
For CC(=O)N1CCc2cc(S(=O)(=O)NC(CC(C)C)C(=O)Nc3cc(C(=O)O)ccc3C)ccc21 (configuration not stated) the results were Pf growth 48h 2%, Pf growth 96h 0.29µM*, Shiga toxin inh -4 and CHX counter -2.
O=C(Nc1nc(N2C(=O)c3ccccc3C2=O)n(-c2ccccc2)n1)c1ccc(Cl)cc1 was read as Pf growth 48h 125%, Pf growth 96h 0%, Shiga toxin inh -7 and CHX counter 2.
`O=C(Nc1cccc(-c2cc3ccccc3oc2=O)c1)c1ccc(Br)o1` gave Pf growth 48h 26%, Pf growth 96h inconclusive, Shiga toxin inh -2 and CHX counter -2.
Cc1cc(C(=O)NC2CCCCC2)c(C)n1-c1ccc(F)cc1 was read as Pf growth 48h 50%, Pf growth 96h 0%, Shiga toxin inh 77* and CHX counter 46*.
For COc1ccc(C2=NNC(=Nc3cc(S(=O)(=O)N(C)C)ccc3C)SC2)c(OC)c1 the results were Pf growth 48h 1.7µM*, Pf growth 96h -13%, Shiga toxin inh 13 and CHX counter -2.
For CCOC(=O)Cc1csc(NC(=O)c2ccco2)n1 the results were Pf growth 48h 77%, Shiga toxin inh 50* and CHX counter 50*.
Screening CC(=O)N1CC(O)CC1C(=O)O (configuration not stated) returned Pf growth 48h -9% and Pf growth 96h 3%.
For OCCOC[C@H]1O[C@H](OCCO)[C@H](OCCO)[C@@H](OCCO)[C@@H]1OCCO (tested in a mixture with another compound) the results were Pf growth 48h -5% and Pf growth 96h 4%.
Screening Cc1cccc(NCCNc2cccc(C)c2)c1 returned Pf growth 48h 4%, Pf growth 96h 57%, Shiga toxin inh 25 and CHX counter 18*.
CN(C)c1ccc(C=C(C#N)C#N)cc1 was read as Pf growth 48h 1%, Pf growth 96h inconclusive, Shiga toxin inh -7 and CHX counter 0.
CC(NC(=O)c1ccccc1NC(=O)CN1CCc2ccccc2C1)c1ccccc1 (configuration not stated) was read as Pf growth 48h inconclusive, Pf growth 96h 13µM*, Shiga toxin inh -5 and CHX counter -2.
Screening CC(=O)Nc1ccc(S(=O)(=O)Oc2ccc(/C=N/NC(=O)c3ccc(Cl)cc3)cc2)cc1 returned Pf growth 48h 13µM*, Pf growth 96h inconclusive, Shiga toxin inh 15 and CHX counter 2.
`CCOC(=O)CC(=O)CSc1nc(-c2cccnc2)ccc1C#N` gave Pf growth 48h 10µM*, Shiga toxin inh 15 and CHX counter 14*.
`O=C(NNC(=O)C1CCN(C(=O)Nc2ccccc2)CC1)c1ccc([N+](=O)[O-])cc1` gave Pf growth 48h -6% and Pf growth 96h 1%.
OCc1ccccn1 was read as Pf growth 48h 6% and Pf growth 96h 13%.
c1cnc(-c2noc(CN3CCN(C4C5CC6CC(C5)CC4C6)CC3)n2)cn1 (configuration not stated) was read as Pf growth 48h 7%, Pf growth 96h -3%, Shiga toxin inh -5 and CHX counter -4.
For CCCOc1ccc(/C=C/C(=O)NC2CCCCC2)cc1OC the results were Pf growth 48h -10%, Pf growth 96h inconclusive, Shiga toxin inh -3 and CHX counter -3.
For CC(=O)NC(Cc1ccccc1F)C(=O)NC1CCN(C(=O)Nc2ccc(C)cc2)CC1 (configuration not stated) the results were Pf growth 48h 0%, Pf growth 96h 1%, Shiga toxin inh 29 and CHX counter -5.
Screening CCCCCCCCCCCCCCOc1ccc(C(=O)O)o1 returned Shiga toxin inh 12 and CHX counter 4.
O=C(COc1ccc(S(=O)(=O)N2CCCCC2)cc1)NC1CCCCC1 was read as Pf growth 48h 8.3µM*, Pf growth 96h inconclusive, Shiga toxin inh -11 and CHX counter -2.
Screening Cn1c(/C=C/c2ccccc2[N+](=O)[O-])nc2ccccc2c1=O returned Pf growth 48h -18%, Pf growth 96h -27%, Shiga toxin inh 33 and CHX counter 9.2*.
`Nc1ccccc1SCC(=O)Nc1ccc2c(c1)OCO2` gave Pf growth 48h 20%, Pf growth 96h -7%, Shiga toxin inh 73* and CHX counter 23*.
CCCC(=O)Nc1ccc(NC(=O)c2ccco2)c(OC)c1 was read as Pf growth 48h 151%, Pf growth 96h inconclusive, Shiga toxin inh active and CHX counter 28*.
For O=C1C(=C(O)c2ccccc2)C(=O)c2ccccc21 the results were Pf growth 48h inconclusive, Pf growth 96h -7%, Shiga toxin inh 24 and CHX counter 14*.
For Cc1ccc(NS(=O)(=O)c2cccc(C(=O)NNC(=O)c3cccn3C)c2)c(C)c1 the results were Pf growth 48h 32%, Pf growth 96h 0%, Shiga toxin inh 32 and CHX counter 24*.

Screening data: PubChem, National Center for Advancing Translational Sciences (NCATS)
